# Experimental data as given in PubChem BioAssay (NCATS).
# Several values for one entry are separate records, joined by “and”; a condition that tells them apart may be missing. Identical values can stand only once. Records with an inconclusive call do not appear. Entries that show only a call come without a potency. Activity calls are given as the source filed them. Unless noted, the call rests on the fitted dose curve; in most records, active means well fitted curve in the direction sought with a large enough effect; inconclusive means small, poorly fitted or top-dose-only effect, or another doubt; inactive means no such curve, though single readings can be large; an effect the other way counts as inactive or inconclusive.
# Tests used:
# [1] = biological target: Calcium and integrin-binding protein 1 (Homo sapiens) (UniProt Q99828); experiment: Primary qHTS for Identification of Calcium Integrin Binding Protein 1 (CIB1) Competitor (AID 1508620);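 further: GST tagged CIB1 binding a fluorescein labelled alphaIIb integrin peptide tracer; top concentration of the series differs between compounds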
# Calcium and integrin-binding protein 1 (Homo sapiens), sequence (Q99828 whole entry, looked up): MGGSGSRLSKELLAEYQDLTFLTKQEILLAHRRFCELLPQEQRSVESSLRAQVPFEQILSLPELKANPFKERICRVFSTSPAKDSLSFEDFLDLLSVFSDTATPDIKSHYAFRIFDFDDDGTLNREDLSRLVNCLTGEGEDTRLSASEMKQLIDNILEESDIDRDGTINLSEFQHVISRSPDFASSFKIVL
# Summary of the method: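 Fluorescence polarization competition: CIB1-GST (1 uM final) preincubated with compound 15 min at room temperature, then FITC-labeled alphaIIb peptide (100 nM final) added for another 15 min. Polarization read at Ex 480/Em 540.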
# [2] = Primary qHTS for small molecule stabilizers of the endoplasmic reticulum resident proteome: Secreted ER Calcium Modulated Protein (SERCaMP) assay (AID 1508630)
# Summary of the method: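 The SH-SY5Y reporter protocol was run at 3 concentrations up to 38.3 uM (primary) or 11 concentrations (follow-up): 16 h compound, 100 nM thapsigargin for 4 h, then extracellular luciferase luminescence.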
# [3] = biological target: Cytochrome P450 2D6 (Homo sapiens) (UniProt P10635); experiment: Cytochrome P450 family 2 subfamily D member 6 (CYP2D6) small molecule antagonists: luciferase biochemical (cell-free) qHTS assay (AID 1645840; active means well fitted curve in the direction sought with a large enough effect in the repeat runs; an effect the other way counts as inactive or inconclusive; further: nearly all actives have a fitted effect of over 55% in size; further: potency means the concentration at half of the fitted maximal effect)
# Cytochrome P450 2D6 (Homo sapiens), sequence (P10635 whole entry, looked up): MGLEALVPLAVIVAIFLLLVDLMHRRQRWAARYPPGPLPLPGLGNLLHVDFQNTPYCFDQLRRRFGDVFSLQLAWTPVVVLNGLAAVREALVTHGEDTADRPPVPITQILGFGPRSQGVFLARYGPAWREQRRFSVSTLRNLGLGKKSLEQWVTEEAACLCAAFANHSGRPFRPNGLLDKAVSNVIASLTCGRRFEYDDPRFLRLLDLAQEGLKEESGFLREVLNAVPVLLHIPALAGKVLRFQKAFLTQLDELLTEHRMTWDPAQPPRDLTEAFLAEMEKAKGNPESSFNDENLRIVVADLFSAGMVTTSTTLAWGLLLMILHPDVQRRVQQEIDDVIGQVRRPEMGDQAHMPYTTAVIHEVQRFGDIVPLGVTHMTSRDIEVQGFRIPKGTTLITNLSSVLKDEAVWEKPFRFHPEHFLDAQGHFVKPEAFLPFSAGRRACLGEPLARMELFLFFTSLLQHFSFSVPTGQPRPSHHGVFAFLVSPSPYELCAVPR
# Summary of the method: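 P450-Glo CYP2D6 system: proluciferin substrate converted by enzyme to luciferin, read by luminescence proportional to activity. Enzyme-substrate mix with compound 10 min at room temperature, then NADPH regeneration 1 h before detection reagent.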
# [4] = biological target: Cytochrome P450 2C9 (Homo sapiens) (UniProt P11712); experiment: Cytochrome P450 family 2 subfamily C member 9 (CYP2C9) small molecule antagonists: luciferase biochemical (cell-free) qHTS assay (AID 1645842; active means well fitted curve in the direction sought with a large enough effect in the repeat runs; an effect the other way counts as inactive or inconclusive; further: nearly all actives have a fitted effect of over 55% in size; further: potency means the concentration at half of the fitted maximal effect)
# Cytochrome P450 2C9 (Homo sapiens), sequence (P11712 whole entry, looked up): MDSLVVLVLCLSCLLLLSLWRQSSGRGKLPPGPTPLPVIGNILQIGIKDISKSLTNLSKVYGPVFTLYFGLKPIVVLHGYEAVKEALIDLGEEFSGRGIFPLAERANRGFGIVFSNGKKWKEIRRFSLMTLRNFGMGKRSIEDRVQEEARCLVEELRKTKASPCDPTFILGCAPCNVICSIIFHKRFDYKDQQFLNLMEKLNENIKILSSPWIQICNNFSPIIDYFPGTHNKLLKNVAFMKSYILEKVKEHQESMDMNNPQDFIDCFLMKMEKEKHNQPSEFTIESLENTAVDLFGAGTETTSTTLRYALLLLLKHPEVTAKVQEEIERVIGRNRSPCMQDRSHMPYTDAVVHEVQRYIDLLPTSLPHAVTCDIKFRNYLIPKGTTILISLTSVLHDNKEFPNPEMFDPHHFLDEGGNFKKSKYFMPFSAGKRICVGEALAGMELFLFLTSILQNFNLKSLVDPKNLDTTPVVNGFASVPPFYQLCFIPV
# Summary of the method: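 P450-Glo CYP2C9 system: proluciferin substrate with enzyme in mix containing 0.4% BSA, 10 min at room temperature, then NADPH regeneration solution added and incubated 1 h at 37C. Detection reagent stopped reaction; luminescence read after 20 min as RLU.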
# [5] = Primary qHTS for inhibitors of nuclear receptor binding SET domain protein 2 (NSD2) in an isogenic RCH-ACV NSD2 p.E1099K mutant (9B) (AID 1645876); further: nearly all actives have a fitted effect of over 70% in size; further: potency means the concentration at half of the fitted maximal effect
# [6] = biological target: Calcium and integrin-binding protein 1 (Homo sapiens) (UniProt Q99828); experiment: Confirmatory qHTS for Identification of Calcium Integrin Binding Protein 1 (CIB1) Competitor (AID 1508617); further: nearly all actives have a fitted effect of over 65% in size; further: potency means the concentration at half of the fitted maximal effect
# Summary of the method: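 Fluorescence polarization competition: CIB1-GST (1 uM final) in 5 mM HEPES pH 7.4, 125 mM NaCl, 5 mM CaCl2, 0.01% Tween20 preincubated 15 min RT with compound (up to 114 uM), then FITC-alphaIIb peptide (100 nM) added, 15 min RT.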
# [7] = biological target: Cytochrome P450 3A4 (Homo sapiens) (UniProt P08684); experiment: Cytochrome P450 family 3 subfamily A member 4 (CYP3A4) small molecule antagonists: luciferase qHTS assay (AID 1645841; active means well fitted curve in the direction sought with a large enough effect in the repeat runs; an effect the other way counts as inactive or inconclusive; further: nearly all actives have a fitted effect of over 45% in size)
# Cytochrome P450 3A4 (Homo sapiens), sequence (P08684 whole entry, looked up): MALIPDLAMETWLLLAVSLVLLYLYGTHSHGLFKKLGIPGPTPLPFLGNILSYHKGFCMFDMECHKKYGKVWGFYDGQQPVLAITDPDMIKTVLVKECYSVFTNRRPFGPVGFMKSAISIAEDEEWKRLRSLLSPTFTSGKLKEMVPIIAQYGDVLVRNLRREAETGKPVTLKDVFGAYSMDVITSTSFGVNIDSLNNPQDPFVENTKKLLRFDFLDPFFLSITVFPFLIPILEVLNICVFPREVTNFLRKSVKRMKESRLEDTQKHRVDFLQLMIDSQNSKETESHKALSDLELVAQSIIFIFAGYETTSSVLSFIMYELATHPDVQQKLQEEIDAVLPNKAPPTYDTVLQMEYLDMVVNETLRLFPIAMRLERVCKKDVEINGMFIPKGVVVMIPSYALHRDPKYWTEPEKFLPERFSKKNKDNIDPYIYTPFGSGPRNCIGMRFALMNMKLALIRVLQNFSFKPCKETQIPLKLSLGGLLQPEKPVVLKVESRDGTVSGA
# Summary of the method: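 P450-Glo CYP3A4 enzyme with proluciferin substrate was preincubated with DMSO-dissolved compounds for 10 min at room temperature. NADPH regeneration solution started a 1 h reaction. Detection reagent stopped it, and luminescence was read after 20 min.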
smiles,measurement,setting,value
CN(C)Cc1c(C(=O)NCCOc2ccc(C(=O)NO)cc2)oc2ccccc12,outcome,[1],inactive
same,Potency,[2],inactive
same,Potency,[3],1.69 µM (active)
same,Potency,[4],inactive
same,Potency,[5],515 nM (active) and 332 nM (active)
CC(C)=CCCC(C)=CCCC(C)=CCSc1ccccc1C(=O)O,outcome,[1],inactive
CCCCCN(CCC12CC3CC(CC(C3)C1)C2)C(=O)NCCCc1ccncc1,outcome,[1],inactive
CC=C1NC(=O)[C@H]2CSSCCC=C[C@H](CC(=O)N[C@H](C(C)C)C(=O)N2)OC(=O)[C@H](C(C)C)NC1=O,outcome,[1],inactive
same,Potency,[2],inactive
Cn1c2ccccc2c2c3c(c4c5ccccc5n(CCC#N)c4c21)CNC3=O,outcome,[1],inactive
same,Potency,[2],inactive
CCC1=C[C@@H]2CN(C1)Cc1c([nH]c3ccccc13)[C@@](C(=O)OC)(c1cc3c(cc1OC)N(C)[C@@H]1[C@@](O)(C(=O)OC)[C@H](OC(C)=O)[C@]4(CC)C=CCN5CC[C@]31[C@@H]54)C2,outcome,[1],inactive
COc1c(N2C[C@@H]3CCCN[C@H]3C2)c(F)cc2c(=O)c(C(=O)O)cn(C3CC3)c12,outcome,[1],inactive
same,Potency,[2],inactive
same,Potency,[3],inactive
same,Potency,[4],inactive
same,Potency,[5],inactive
Cc1cccc(C=NNc2cc(N3CCOCC3)nc(OCCc3ccccn3)n2)c1,outcome,[1],inactive
same,Potency,[2],inactive
CCOc1cc2ncc(C#N)c(Nc3ccc(F)c(Cl)c3)c2cc1NC(=O)C=CCN(C)C,outcome,[1],inactive
CC(=O)Nc1sc2c(c1-c1nc3ccccc3s1)CNC2,Potency,[6],inactive
same,outcome,[1],inactive
same,Potency,[5],2.9 µM (active)
CN(C)CC=CC(=O)Nc1cc2c(Nc3ccc(F)c(Cl)c3)ncnc2cc1O[C@H]1CCOC1,outcome,[1],inactive
same,Potency,[2],inactive
COc1cc2ncnc(Nc3ccc(F)c(Cl)c3)c2cc1NC(=O)C=CCN1CCCCC1,outcome,[1],inactive
same,Potency,[2],inactive
CCNC(=O)Nc1ccc2ncc(Nc3ccc(C)cc3)nc2n1,outcome,[1],inactive
same,Potency,[2],inactive
same,Potency,[3],inactive
same,Potency,[4],inactive
same,Potency,[5],inactive
COc1cc(=C2C=c3ccccc3=N2)[nH]c1=Cc1[nH]c(C)cc1C,outcome,[1],inactive
same,Potency,[2],inactive
COc1c(OCCCN2CCOCC2)ccc2c3n(c(=NC(=O)c4cnc(N)nc4)nc12)CCN3,outcome,[1],inactive
same,Potency,[2],inactive
same,Potency,[3],inactive
same,outcome,[7],inactive
same,Potency,[4],inactive
same,Potency,[5],9.4 nM (active) and 24.1 nM (active)
CCOc1ccccc1OCCNC(C)Cc1ccc(OC)c(S(N)(=O)=O)c1 (stereo not drawn),outcome,[1],inactive
same,Potency,[2],inactive
same,Potency,[3],10.7 µM (active)
same,Potency,[4],inactive
same,Potency,[5],inactive
CC=CC1=C(C(=O)O)N2C(=O)[C@H](NC(=O)[C@H](N)c3ccc(O)cc3)[C@@H]2SC1,outcome,[1],inactive
same,Potency,[2],inactive
CC(C)(O)CCc1ccc(OCc2cc(-c3cccc(OC(F)F)c3)c3ncccc3c2)cc1,Potency,[6],inactive
same,Potency,[2],inactive
same,Potency,[5],20.9 µM (active)
CCCCN1CCC(CNC(=O)c2c3n(c4ccccc24)CCCO3)CC1,outcome,[1],inactive
same,Potency,[2],inactive
Cc1[nH]c2ccccc2c1CCNCc1ccc(C=CC(=O)NO)cc1,outcome,[1],inactive
same,Potency,[2],inactive
C=CC(=O)Nc1cccc(Oc2nc(Nc3ccc(N4CCN(C)CC4)cc3OC)ncc2Cl)c1,outcome,[1],inactive
same,Potency,[2],inactive
same,Potency,[3],23.9 µM (active)
same,Potency,[4],13.5 µM (active)
same,Potency,[5],5.15 µM (active) and 8.33 µM (active)
O=C(C=Cc1cccnc1)NCCCCC1CCN(C(=O)c2ccccc2)CC1,outcome,[1],inactive
same,Potency,[2],inactive
CC(C)(C)NC(=O)[C@H]1CN(Cc2cccnc2)CCN1C[C@@H](O)C[C@@H](Cc1ccccc1)C(=O)N[C@H]1c2ccccc2C[C@H]1O,outcome,[1],inactive
same,Potency,[2],inactive
CCC[C@H](NC(=O)C(C#N)=Cc1cccc(Br)n1)c1ccccc1,outcome,[1],inactive
same,Potency,[2],inactive
CC1(C)O[C@@H]2C[C@@H]3[C@H]4C[C@@H](F)C5=CC(=O)C=C[C@]5(C)[C@@]4(F)[C@@H](O)C[C@]3(C)[C@]2(C(=O)CO)O1,outcome,[1],inactive
same,Potency,[2],inactive
Cn1cc(-c2[nH]c3cc(NC(=O)[C@H](N)C4CCCCC4)cc4c3c2C=NNC4=O)cn1,Potency,[6],50.1 µM (active)
same,Potency,[2],inactive
same,Potency,[3],inactive
same,Potency,[4],9.52 µM (active)
same,Potency,[5],578 nM (active) and 833 nM (active)
COc1cc(Nc2ncc(F)c(Nc3ccc4c(n3)N(COP(=O)(O)O)C(=O)C(C)(C)O4)n2)cc(OC)c1OC,outcome,[1],inactive
same,Potency,[2],inactive
same,Potency,[3],inactive
same,Potency,[4],10.7 µM (active)
same,Potency,[5],1.29 µM (active) and 5.17 µM (active) and 1.48 µM (active)
COc1cc2c(Oc3ccc(NC(=O)C4(C(=O)Nc5ccc(F)cc5)CC4)cc3F)ccnc2cc1OCCCN1CCOCC1,outcome,[1],inactive
same,Potency,[2],inactive
same,Potency,[4],3.01 µM (active)
same,Potency,[5],515 nM (active) and 1.32 µM (active)
COc1cc2c(Nc3ccc(NC(=O)c4ccccc4)cc3)ncnc2cc1OCCCN1CCOCC1,outcome,[1],inactive
same,Potency,[2],inactive
same,Potency,[5],5.15 µM (active) and 4.68 µM (active)
Clc1cccc(-c2nnnn2Cc2cccnc2)c1Cl,outcome,[1],inactive
same,Potency,[2],inactive
same,Potency,[3],inactive
same,Potency,[5],inactive
